Among all 360,000 compounds or so, about 9,100 (2.5%) were called active. Roughly 4% stayed inconclusive and do not appear here. Rule as the data show it: active = max response below about -50%; inconclusive = no clear call, values can overlap the other calls; inactive = above that. The full list was thinned out, with actives kept by preference.
target: D(3) dopamine receptor (Homo sapiens) (UniProt P35462); experiment: qHTS of D3 Dopamine Receptor Antagonist: qHTS; conditions: D3R cells, DiscoveRx beta-arrestin luminescence, antagonist mode; active compounds read low
Sequence (P35462 whole entry, looked up): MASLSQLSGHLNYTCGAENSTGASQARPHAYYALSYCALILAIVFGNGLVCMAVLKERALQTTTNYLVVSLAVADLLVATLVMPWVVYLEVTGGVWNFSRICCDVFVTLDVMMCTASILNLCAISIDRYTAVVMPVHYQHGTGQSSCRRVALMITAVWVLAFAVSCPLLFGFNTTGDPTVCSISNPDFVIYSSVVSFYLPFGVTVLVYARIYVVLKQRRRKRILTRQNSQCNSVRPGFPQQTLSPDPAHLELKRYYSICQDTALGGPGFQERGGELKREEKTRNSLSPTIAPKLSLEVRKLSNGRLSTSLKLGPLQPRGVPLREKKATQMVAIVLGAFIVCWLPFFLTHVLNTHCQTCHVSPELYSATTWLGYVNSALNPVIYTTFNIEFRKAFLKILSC
Outline: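 Cells expressing the human receptor were seeded at 1500 cells/well, incubated overnight at 37 degrees C in 5% CO2, then exposed to library compounds with dopamine controls for 90 minutes at 37 degrees C before luminescent detection.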
% is scaled to controls: 0 for no effect and ±100 for the full control effect.

Max response, negative = inhibition, inactive:
CCC1CCC/C1=N\NC(=O)c1ccc(Cl)cc1 (stereo not drawn) -14%
CCC1(c2ccccc2)NC(=O)N(CC(=O)c2ccc3c(c2)OCO3)C1=O (stereo not drawn) 4.79%
CC1(C)OC(=O)C2=C(CC(c3ccccc3)OC2CCc2ccccc2)O1 (stereo not drawn) -29.7%
O=C(Nc1sc2c(c1C(=O)O)CCC2)c1ccccc1F -1.53%
Cc1cc(OCC(=O)Nc2nccs2)c2c(C)c(C)c(=O)oc2c1 52.2%
CO[C@@H]1CN(C)C(=O)c2cc(NC(=O)Nc3cc(F)ccc3F)ccc2OC[C@H](C)N(C(=O)c2ccccn2)C[C@@H]1C -21.4%
CCOc1ccc(/C=C2\SC(=S)N(NC(=O)c3ccncc3)C2=O)cc1OC -13.1%
CC(=O)C1=CCC(c2ccccc2)N(S(=O)(=O)c2ccc(C)cc2)C1 (stereo not drawn) 0%
C[C@@H]1CN([C@@H](C)CO)C(=O)CCCn2nncc2CO[C@H]1CN(C)C(=O)Nc1ccc(C(F)(F)F)cc1 -16.1%
CC(=O)N1Cc2cc(C(=O)NCc3cccc(F)c3)nc(-c3cccc(C4=CCCC4)c3)c2[C@H]1CCO 4.11%
CCCCCc1c(Cc2ccccc2)ncn1CCc1ccccc1OC -13.9%
CCCOc1ccc(F)cc1-c1cc(C(=O)NCc2ccc(F)cc2)[nH]n1 -2.32%
COC(=O)CN1C(=O)C(O)=C(C(C)=O)C1c1ccc([N+](=O)[O-])cc1 (stereo not drawn) -23.2%
CN(CC(=O)O)C(=O)c1ccccc1 -19.9%
Cc1ccc(NC(=O)[C@H](Cc2ccccc2)NC(=O)CC[C@H]2O[C@@H](n3ccc(=O)[nH]c3=O)[C@H](O)[C@@H]2O)cc1C -15.6%
Cc1sc2ccccc2c1CNC[C@H]1O[C@@H](n2ccc(=O)[nH]c2=O)[C@H](O)[C@@H]1O 23.7%
CCCNC(=O)c1cc(C2CCCN(C(=O)c3ccc4c(c3)CCO4)C2)on1 (stereo not drawn) 3.62%
CC1CCCC(C)N1C(=O)COC(=O)c1ccccc1C(=O)c1ccccc1 (stereo not drawn) -17.2%
CC1(C(=O)NS(=O)(=O)c2ccccc2)CCN1C(=O)C/C=C/c1ccccc1 (stereo not drawn) -9.32%
CCCC(=O)N1CCC1(C)C(=O)NCc1ccc(SC)cc1 (stereo not drawn) -2.93%
CCCCC(=O)N(C)c1c(CC)nc2c(OCc3ccc(S(C)(=O)=O)cc3)cccn12 0%
CNc1cncc(-c2ccc(NS(C)(=O)=O)cc2)n1 -5.71%
COc1ccc(NC(=O)CCn2ccnc2)c(OC)c1 -22.6%
CCOC1=C2CN(S(=O)(=O)c3ccc(C)cc3)[C@H](c3cccs3)C[C@H]2[C@H]2C(=O)N(c3ccccc3)C(=O)[C@H]2C1 -26.5%
COc1ccc(CN2C(=O)C(CC(=O)NCCN3CCOCC3)CC(C(=O)N(C(C)C)C(C)C)=C2C)cc1 (stereo not drawn) 10.3%
Cn1c(=O)[nH]c(=O)c2c1nc(N1CCN(C(c3ccccc3)c3ccccc3)CC1)n2CCO 6.48%
O=C(c1ccccc1)N1CCN(c2cc(-c3ccccc3)nc3cc(-c4cccc(Cl)c4)nn23)CC1 14.3%
CCc1nc2ccc(C(=O)Nc3cc(-c4ccccc4)ccc3OC)cn2c1N(CC)CC(=O)N(C)C -16.4%
CC1=C(C(=O)N(C)C)CC(CC(=O)NCCN2CCOCC2)C(=O)N1Cc1ccccc1 (stereo not drawn) -7.58%
CCC(C(=O)Nc1c(C)cccc1C)n1c(-c2cc(C)cs2)nc2ccccc21 (stereo not drawn) -4.88%
COC(=O)[C@]12CCCCC=C1N(Cc1cccc3ccccc13)C(=O)[C@H](CC(=O)N1CCOCC1)C2 -10.3%
Clc1nc(NC2CCCC2)nc(N2CCOCC2)n1 16.5%
COCC(=O)N(C)C[C@H]1Oc2cc(Br)ccc2S(=O)(=O)N([C@H](C)CO)C[C@H]1C 15.2%
Nc1ncnc2c1ncn2[C@@H]1O[C@H](CNC(=O)[C@H](N)Cc2cccnc2)[C@@H](O)[C@H]1O 1.65%
O=C(N/N=C/c1cc(Br)c(O)c([N+](=O)[O-])c1)C(O)(c1ccccc1)c1ccccc1 -10.9%
CC(=O)Nc1cccc(-c2ccnc3c2CC(C)(C(=O)NCc2ccccc2)O3)c1 (stereo not drawn) 0%
COc1cc2[nH]c(=O)n(CCC(=O)NC3CCN(Cc4ccccc4)CC3)c(=O)c2cc1OC -7.24%
O[C@H]1C[C@H](c2ccc(Cl)cc2)N(Cc2cccs2)C[C@@H]1n1cc(C2CC2)nn1 -1.65%
COc1ccc(N2CCN(C(=O)CNC(=O)c3ccc(Br)o3)CC2)cc1 4.35%
CCOc1ccc(Br)cc1CSC(=N)N -4.48%
O=C(OCc1cn([C@@H]2C[C@H](c3ccc(Cl)cc3)N(Cc3cccs3)C[C@H]2O)nn1)c1ccccc1 -15%
O=C(C(=O)N1CCC(c2ccccc2)CC1)c1ccccc1 11.8%
CCNC(=O)N1CCCC(C(=O)c2ccc(-c3ccccc3)cc2)C1 (stereo not drawn) 10.6%
Cc1noc(C)c1-c1ccc(C(=O)NCc2ccncc2)c2occc12 -3.57%
O=C(C(=O)N1CCN(c2ccccc2)CC1)c1ccc2c(c1)OCO2 -3.44%
CC(=O)Nc1cc(-c2ccc(N3CCN(C)CC3)cc2)cn2c(-c3cccc(C(=O)N(C)C)c3)cnc12 9.1%

Max response, negative = inhibition, active:
CCOC(=O)CCC(=O)OCC(=O)NC(C)C1CC2CCC1C2 (stereo not drawn) -55.1%
CC(=O)Nc1cc(-c2cccc(CO)c2)cn2c(-c3cccc(C(F)(F)F)c3)cnc12 -52.6%
O=[N+]([O-])c1c(NCCO)cc(Sc2nc3ccccc3s2)c2nonc12 -81.4%
CCN1CCN(C(=O)c2ccccc2N(C)S(=O)(=O)c2ccc(C)cc2)CC1 -77.3%
O=C(CN1CCN(S(=O)(=O)c2ccc(Br)cc2)CC1)Nc1ccccc1C(=O)c1ccccc1 -71.6%
O=C1Cc2ccccc2Sc2ccc(Cl)cc21 -51%
Cc1c(C(=O)OC(C)C)sc(NC(=O)c2cccnc2)c1C#N -61.4%
O=C(NC1CCN(Cc2ccccc2)CC1)c1ccc(Oc2cc(Cl)cc(Cl)c2)o1 -87.6%
CC(C)(C)NC(=O)C(CCc1ccccc1)n1c(=O)c(-c2ccccc2)nc2ccccc21 (stereo not drawn) -66.1%
Cc1ccc(S(=O)(=O)N2CCN(S(=O)(=O)N3CCOCC3)CC2)cc1 -75.3%
Cc1ccc(OCCCCN2CCCCC2)c(Br)c1 -102%
CN(CC#CCC(c1ccccc1)c1ccccc1)C(C)(C)C -61.6%

Source: PubChem BioAssay AID652054 (National Center for Advancing Translational Sciences (NCATS), 2013)
